HTT cytoprotect: qHTS Multiplex Assay to Identify Dual Action Probes in a Cell Model of Huntington: Cytoprotection (ATP) | PC12 HTT-Q103 induced, cytoprotection, ATP luminescence, 40 h | Potency, µM (titrated, usually from 56.4 µM), without a hit: cytoprotection (ATP increase), actives largely listed as activators | 0.14% of 230,000 active | AID 1471, 2008; further: potency means the concentration at half of the fitted maximal effect; % of control where 0% means no effect; nearly all actives have a fitted effect of over 45% in size
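Readout: ATPlite luminescence (ATP level). Model: stable PC12, inducible Htt exon1 Q103-GFP. Inducer: tebufenozide, 100 nM final. Compounds: dose series. No G418 in medium.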
ALDH1A1 inh: qHTS Assay for Inhibitors of Aldehyde Dehydrogenase 1 (ALDH1A1) | Purified ALDH1A1, NADH fluorescence, propionaldehyde substrate | Potency, µM (doses to about 75.3 µM), inactives show at the top dose activity, negative = inhibition, hits mostly inhibitors | 7.3% of 220,000 active | AID 1030, 2008; active means well fitted inhibition curve with a large enough effect, not every such curve was filed as active; inconclusive means small, poorly fitted or top-dose-only effect, or another doubt; inactive means no such curve, though single readings can be large or run the other way;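 further: potency means the concentration at half of the fitted maximal effect; plate controls were no enzyme wells and a reference inhibitor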
Target sequence (P00352 whole entry, looked up): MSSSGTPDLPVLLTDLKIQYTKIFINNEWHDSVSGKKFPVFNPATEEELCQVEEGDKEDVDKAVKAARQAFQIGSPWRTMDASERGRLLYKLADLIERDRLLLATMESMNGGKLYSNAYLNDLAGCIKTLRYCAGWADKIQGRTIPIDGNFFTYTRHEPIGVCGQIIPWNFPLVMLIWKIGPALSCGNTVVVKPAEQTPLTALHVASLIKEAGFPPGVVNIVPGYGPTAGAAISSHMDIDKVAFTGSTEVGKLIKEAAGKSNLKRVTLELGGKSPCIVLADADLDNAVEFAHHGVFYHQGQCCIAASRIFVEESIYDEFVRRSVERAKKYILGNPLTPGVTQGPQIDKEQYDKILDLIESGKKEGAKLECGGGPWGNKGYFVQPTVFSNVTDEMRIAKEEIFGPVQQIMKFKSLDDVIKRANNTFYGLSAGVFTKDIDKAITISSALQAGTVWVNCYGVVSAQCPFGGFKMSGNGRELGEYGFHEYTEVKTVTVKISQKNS
IMPase Li inh: qHTS Assay for Identifying the Cell-Membrane Permeable IMPase Inhibitors: Potentiation with Lithium; CHO-M1 cells, IP1 TR-FRET (IP-One), carbachol + lithium; Potency, µM (doses to about 59.4 µM), without a hit: at the highest dose activity, negative = IMPase inhibition, hits mostly inhibitors; AID 1457, 2008; 0.35% of 210,000 active;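 further: IP1 builds up when IMPase is blocked and the TR-FRET signal falls; potency means the concentration at half of the fitted maximal effect; plate controls were basal vehicle for no effect and high inhibitor control for full effect; nearly all actives have a fitted effect of over 50% in size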
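CHO cells stably expressing M1 receptor (2000/well, cultured 16–30 h) treated 30 min at 37C with compound plus low lithium. Cytosolic IP1 by TR-FRET (665/620 ratio and 620 channel) after 10 min lysis; AC50 by Hill fit.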
HPGD inh: qHTS Assay for Inhibitors of HPGD (15-Hydroxyprostaglandin Dehydrogenase) | 15-hydroxyprostaglandin dehydrogenase [NAD(+)] (Homo sapiens), P15428 | purified HPGD, NADH fluorescence kinetic, PGE2 substrate | Potency, µM, inactives show at the top dose activity change, negative = inhibition, actives largely listed as inhibitors | 4.3% of 150,000 active | AID 894, 2007; active means well fitted inhibition curve with a large enough effect, not every such curve was filed as active; inconclusive means small, poorly fitted or top-dose-only effect, or another doubt; inactive means no such curve, though single readings can be large or run the other way; further: potency means the concentration at half of the fitted maximal effect; on the % scale 0 is the no-effect control and ±100 the full control effect
Target sequence (P15428 whole entry, looked up): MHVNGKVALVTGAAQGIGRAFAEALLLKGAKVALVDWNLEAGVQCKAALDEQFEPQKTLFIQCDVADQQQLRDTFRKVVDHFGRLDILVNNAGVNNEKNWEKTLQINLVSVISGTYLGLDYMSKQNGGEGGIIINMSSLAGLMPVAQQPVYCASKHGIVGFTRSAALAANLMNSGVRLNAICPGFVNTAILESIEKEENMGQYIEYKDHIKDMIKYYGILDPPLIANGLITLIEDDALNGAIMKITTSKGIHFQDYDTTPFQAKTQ
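20 nM HPGD preincubated 15 min at room temperature with compound in 50 mM Tris-HCl pH 8, 0.01% Tween 20. Started with 1 mM NAD+ and 30 uM prostaglandin E2; NADH fluorescence (360/450 nm) read 5 times over 30-s intervals, last minus first.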
HTT aggregate: qHTS Multiplex Assay to Identify Dual Action Probes in a Cell Model of Huntington: Aggregate Formation (GFP); AID 1688, 2009; 1.1% of 220,000 active; PC12 HttQ103-GFP aggregates, Acumen cytometry, 40 h; Potency, µM (titrated, usually from 46.1 µM), without a hit: at the top dose activity change, negative = inhibition, actives largely listed as inhibitors; further: potency means the concentration at half of the fitted maximal effect; on the % scale 0 is the no-effect control and ±100 the full control effect; nearly all actives have a fitted effect of over 60% in size
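Using laser scanning cytometry, GFP-positive aggregates were counted after lysis of PC12 cells induced with 100 nM tebufenozide to express HTT exon 1 Q103–GFP. Compounds were tested in titration.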
IMPase inh: qHTS Assay for Identifying the Cell-Membrane Permeable IMPase Inhibitors | Inositol monophosphatase 1 (Rattus norvegicus), P97697 | CHO-M1 cells, IP1 accumulation, HTRF TR-FRET ratio | inhibition (IP1 accumulation), % at 46.1 µM | 120,000 tested, under 10 active | AID 901, 2007; active means well fitted curve in the direction sought with a large enough effect in the signal ratio, not every such curve was filed as active; inconclusive means small, poorly fitted or top-dose-only effect, or a change in a side signal; inactive means no such curve, though single readings can be large or run the other way; the % refers to the signal ratio;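 further: cells stimulated with carbachol in lithium chloride buffer; plate controls were DMSO basal wells for no effect and reference inhibitor wells for full effect; higher means more IMPase inhibition seen as more IP1 and lower FRET ratio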
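Measured: the HTRF emission ratio (665/620 nm) plus the 620 nm donor channel, each fitted to the Hill equation to give AC50. Cells were CHO-M1 given compounds up to 46 uM and a 30 min carbachol stimulation at 37C.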
* hit, by the source's call; ? = inconclusive; . = no result given; [ ] = dose if it differs, or a comment. An excerpt weighted towards active compounds, which were near 9.4% of everything screened. Unless noted, the call rests on the fitted dose curve; in most records, active means well fitted curve in the direction sought with a large enough effect; inconclusive means small, poorly fitted or top-dose-only effect, or another doubt; inactive means no such curve, though single readings can be large; an effect the other way counts as inactive or inconclusive.

SMILES	HTT cytoprotect	ALDH1A1 inh	IMPase Li inh	HPGD inh	HTT aggregate	IMPase inh
CN1C(=O)C(=Cc2ccc(N3CCCCC3)o2)C(=O)N(C)C1=S	-28.2%	14.1µM*	10.5%[38.3 µM]	-22.8%	14.0%	-1.8
CCOC(=O)c1sc(/N=C/c2c(O)n(-c3ccccc3)c(=O)[nH]c2=O)c(C#N)c1C	2.0%	11.2µM*	-4.6%[38.3 µM]	25.1µM*	-7.6%[1.84 µM]	-6.5
Cc1cccc(OCCn2cccc2/C=C2/C(=O)NC(=O)N(Cc3ccco3)C2=O)c1	2.1%[10 µM]	.	.	.	-7.6%[9.22 µM]	.
Oc1ccc2c3c1O[C@H]1c4c(c5ccccc5n4Cc4ccccc4)C[C@@]4(O)C(C2)N(CC2CC2)CC[C@]314	-155.9%	5.0%	38.5%	.	.	.
c1ccc2sc(C3(N4CCCC4)CCCCC3)cc2c1	-16.7%	4.0%	39.6%	.	.	.
Nc1nc(=S)c2ncn(C3OC(CO)C(O)C3O)c2[nH]1 (stereo not given)	3.4%[10 µM]	7.94µM*	.	.	-7.8%[9.22 µM]	.
COc1ccc(C(=O)C2CCCN(Cc3ccccn3)C2)c(OC)c1 (stereo not given)	4.1%[10 µM]	-3.8%	20.0%	.	0.3%[9.22 µM]	.
CCN(CC)c1ccc(/C=C2/C(=O)NC(=O)N(Cc3ccco3)C2=O)cc1	1.2%[10 µM]	0.562µM*	19.1%	10µM*	-12.1%	-1.9
COC(=O)C1=Nc2ccccc2/C1=C\c1c(O)n(-c2ccc(Br)cc2)c(=O)[nH]c1=O	.	3.5%	-2.3%	17.8µM*	13.5%	.
CN1CCC[C@@H]1c1cccnc1.O=C(O)c1ccccc1O.O=C([OH2+])c1ccccc1O.O=C([OH2+])c1ccccc1O.[Mn]	6.1%[10 µM]	?	-1.2%	?	.	.
CCOc1cc(-c2c(C#N)c(=O)[nH]c3c2c(C)nn3-c2ccc(F)cc2)ccc1O	1.3%	?	-10.7%[38.3 µM]	?	12.6µM*	-15.9
CCOP(=S)(OCC)SCCSCC	-10.6%	14.1µM*	19.9%	-11.1%	.	.
COc1ccc(N2C(=O)CC(N3CCC(n4c(=O)[nH]c5ccccc54)CC3)C2=O)cc1 (stereo not given)	8.3%[10 µM]	?	9.7%[38.3 µM]	-12.0%	6.8%	-0.2
CCCCn1c(O)c(C(CC)=Nc2ccc(OC)cc2OC)c(=O)[nH]c1=O	-15.5%	4.8%	-7.0%[38.3 µM]	15.8µM*	-24.5%	9.5
CN1C(=O)C(=Cc2ccccc2OCCOc2ccc([N+](=O)[O-])cc2)C(=O)N(C)C1=O	-70.5%	3.55µM*	5.2%	.	-12.7%	.
c1nc(N2CC2)c2cnn([C@@H]3CCCCO3)c2n1	2.7%[10 µM]	2.4%[13.5 µM]	6.2%	-6.6%	.	.
Cc1cc(/C=C2\C(=O)NC(=O)N(Cc3ccccc3)C2=O)c(C)n1C1CC1	-36.2%	-8.8%	4.1%	.	29.0%	.
Cc1cccc(N2C(=O)NC(=O)/C(=C/c3ccc(N4CCOCC4)cc3)C2=O)c1	-8.1%	11.2µM*	-0.3%	.	15.0%	.
NNC(N)=S	-2.2%	?	2.9%	-4.4%	.	.
CCCC[N+]1(C)[C@@H]2CC(OC(=O)[C@@H](CO)c3ccccc3)C[C@H]1[C@H]1O[C@H]12 (stereo not given in full)	-8.5%[1.9 µM]	.	.	.	.	18.9
COC(=O)C1=Nc2ccccc2/C1=C\c1c(O)n(-c2ccc(OC)cc2)c(=O)[nH]c1=O	-20.3%	22.4µM*	10.4%[38.3 µM]	-10.6%	7.5%	13.4
CCN(CC)C(=O)c1c(C)[nH]c(=S)c(C#N)c1-c1ccco1	-20.0%	7.08µM*	-2.1%	.	-0.5%	.
N#Cc1cccc(NC(=O)N2CC[C@@]3(CCCN(C(=O)Oc4ccccc4)C3)C2)c1	-45.8%	-16.1%	27.0%	-4.6%	.	.
CCC(=NCc1ccc2c(c1)OCO2)c1c(O)n(C)c(=O)n(C)c1=O	-24.9%[0.074 µM]	-0.7%	.	.	20µM*	14.6
NCCc1ccc(S(=O)(=O)O)cc1[N+](=O)[O-]	-2.4%[10 µM]	0.1%[13.5 µM]	4.1%	-5.5%	.	.
SMILES	HTT cytoprotect	ALDH1A1 inh	IMPase Li inh	HPGD inh	HTT aggregate	IMPase inh
O=C(O)[C@H]1CCN1	-2.6%[1.9 µM]	.	.	.	.	0.7
C[N+](C)(C)CC#CCOC(=O)Nc1cccc(Cl)c1	-6.9%	7.94µM*	26.4%	-12.1%	.	2.8
CCC(=NCCOc1ccc(Cl)cc1)c1c(O)n(C)c(=O)n(C)c1=O	-22.9%	4.2%	24.0%[38.3 µM]	-9.9%	11.2µM*	13.5
Cc1ccc(/C=C2\C(=O)NC(=O)N(CC3CCCO3)C2=O)s1 (stereo not given)	5.6%[10 µM]	.	.	.	6.2%[9.22 µM]	.
O=C1NC(=O)C(=Cc2ccc3ccccc3c2)C(=O)N1	5.2%[10 µM]	?	.	.	-3.6%[9.22 µM]	.
O=C1NS(=O)c2cc([N+](=O)[O-])cc([N+](=O)[O-])c21 (stereo not given)	-4.9%	22.4µM*	0.3%	.	-4.8%	.
CN1C(=O)C(=Cc2ccc(SC3CCCCC3)o2)C(=O)N(C)C1=O	-14.2%	14.1µM*	-5.9%	.	-21.1%	.
Clc1ccc(C2=CCC[C@H]3CC[C@@H]2N3)cn1	27.6%	10µM*	12.6%	-14.1%	.	9.7
CC(=O)c1ccc(OC(NC(=O)c2ccco2)C(Cl)(Cl)Cl)cc1 (stereo not given)	13.9%	?	4.9%[38.3 µM]	25.1µM*	0.4%	3.5
ClC(Cl)=C(Cl)Cl	-5.5%	13.9%	-3.6%	-4.8%	.	.
C=CCN1CC[C@]23c4c5ccc(O)c4O[C@@H]2C(=O)CC[C@@]3(O)[C@H]1C5	-3.9%[1.9 µM]	.	.	.	.	-0.2

Bioassay records deposited in PubChem by National Center for Advancing Translational Sciences (NCATS).
